Bioassay records as filed in PubChem.
PAX8 reporter = lowers PAX8-driven luciferase in RMG-I cells; RMG-I TPO-luciferase reporter, SteadyGlo, 24 h; 360,000 compounds, 1.2% hits; inhibition, % at 12.6 µM; AID 652154;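 active = mean replicate inhibition at least 60% with every replicate also reaching 60%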;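 also: luciferase light reporting Pax8 driven TPO promoter activity; plate controls were median of neutral control wells for no effect and mitoxantrone controls for full effect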
EWS-Fli inh = inhibitors of EWS/Fli oncoprotein transcriptional activity | A673 NR0B1-luciferase reporter, viability-normalised | inhibition, % at 12.6 µM | 350,000 compounds, 0.67% hits | AID 651661;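 active = mean inhibition of at least 50% after viability correction, with every replicate also passing that limit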;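 also: firefly luciferase signal divided by Alamar Blue viability fluorescence both relative to DMSO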
SIRT5 block = inhibitors of human sirtuin-5 desuccinylase; Q9NXA8; Purified SirT5, succinyl-peptide AMC, trypsin-coupled fluorescence; inhibition, % at 15 µM; 330,000 compounds, 1.1% hits; in the data active = inhibition above about 15%
Target sequence (Q9NXA8 whole entry, looked up): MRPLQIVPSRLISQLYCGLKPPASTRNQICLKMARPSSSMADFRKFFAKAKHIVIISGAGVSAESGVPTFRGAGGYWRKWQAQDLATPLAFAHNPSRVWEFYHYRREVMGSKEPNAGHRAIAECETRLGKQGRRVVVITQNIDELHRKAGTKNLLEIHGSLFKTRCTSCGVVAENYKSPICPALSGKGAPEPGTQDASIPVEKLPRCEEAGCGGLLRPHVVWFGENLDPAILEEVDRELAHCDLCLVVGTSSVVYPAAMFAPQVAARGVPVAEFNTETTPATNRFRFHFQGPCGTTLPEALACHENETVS
rRNA inh HTS = selective bacterial rRNA inhibition in E. coli; GFP signal change (wild-type ribosome), % (test concentration not listed); E. coli WT GFP vs humanized-ribosome RFP mutants, fluorescence, 24 h; hits give low values; DMSO median 0, no signal -100; 350,000 compounds, 1.6% hits;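 active = significant combined selectivity score with lowered wild-type GFP, culture density cut under 30%, mutant RFP and density less affected; inactive = any of these conditions unmet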
PGC1a acetyl inh = PGC1a acetylation modulation, inhibitor mode; U2OS PGC1a acetylation, AlphaScreen anti-acetyl-lysine; with virally co-expressed GCN5 acetyltransferase; inhibition, % at 15.6 µM; 350,000 compounds, 0.17% hits; AID 651687;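 active = every replicate shows inhibition of at least 40%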;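 also: 0% = neutral control wells and 100% = positive control wells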
LGR2 inh = Drosophila LGR2 receptor signaling inhibition | inhibition, % at 9.99 µM | HEK293 LGR2, CRE-luciferase, bursicon-stimulated, 4 h | 380,000 compounds, 0.35% hits;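 active = drop in luminescence signal, shown as inhibition above about 50% in the replicate tests, limit read from the data, passing the limit was not always enough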;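 also: agonist challenge used bursicon conditioned medium at about half maximal strength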
Active calls of the source: *; ? = inconclusive; nt = not tested or not shown; ! = repeats disagree. A selection: hits, their analogues and other compounds. The true share with any hit is near 3.4%.

SMILES	PAX8 reporter	EWS-Fli inh	SIRT5 block	rRNA inh HTS	PGC1a acetyl inh	LGR2 inh
Cc1ccc2nc(-c3ccncc3)c(Nc3ccccc3)n2c1	65*	11	3	12	nt	1
Cc1ccc(NC(=O)c2cc(C)n(-c3cccc(C)c3)c2C)cc1	-163	-97	nt	nt	nt	-65
C[C@@H]1CN([C@H](C)CO)C(=O)c2cc(NC(=O)Nc3cccc4ccccc34)ccc2O[C@@H](C)CCCCO[C@@H]1CN(C)CC1CCCCC1	-3	76*	2	-2	-5	-4
COC(=O)C[C@H]1CC[C@H]2[C@@H](COc3ccc(NS(=O)(=O)c4cccc(F)c4)cc3C(=O)N2C)O1	-13	-3	-8	3	7	-4
CCC(CO)Oc1cc(NC(=O)c2ccc(N)cc2)c2ncn(C(C)C)c2c1 (stereo not drawn)	-3	-42	-1	-20*	7	-3
CC(C)N1CCc2c(sc(NC(=O)c3ccc([N+](=O)[O-])o3)c2C(N)=O)C1	96*	36	-5	-56	nt	11
COc1cc(/C=C/C(=O)OCC(=O)N2CC(=O)Nc3ccccc32)ccc1O	1	19	15*	-3	nt	-7
CC(=O)Nc1cccc(-c2ccnc3c2CC(C)(C(=O)NCc2cccs2)O3)c1 (stereo not drawn)	13	60*	1	-17	nt	-10
COc1cccc(-c2ccc([C@@H]3[C@H](CO)N(C(=O)C4CC4)C34CN(C(C)=O)C4)cc2)c1	-11	-11	-1	1	-6	6
Cc1ccc(C(=O)Nc2ccccc2C(=O)O)cc1S(=O)(=O)Nc1ccc(Br)cc1	-15	3	8	-36*	0	7
Cc1nn(CCc2nc(-c3ccco3)cs2)c2[nH]c(=O)cc(C(F)(F)F)c12	nt	4	16*	-3	-15	-2
COc1ccccc1C#Cc1ccc([C@H]2[C@H](C#N)N(C(=O)C3CCC3)[C@H]2CO)cc1	106*	-6	6	-13	31	42
Cc1ccc(S(=O)(=O)Nc2cccc3c2O[C@@H](CN(C)CC2CCCCC2)[C@H](C)CN([C@H](C)CO)C3=O)cc1	-1	-3	-1	1	-7	-8
O=C(NCC1CC1)[C@@H]1[C@@H](CO)[C@@H]2Cn3c(ccc(/C=C/c4ccccc4)c3=O)[C@H]1N2C(=O)C1CCC1	nt	-1	-121	-4	nt	7
CC(=O)N(C)C[C@@H]1Oc2ncc(C#Cc3ccccn3)cc2C(=O)N([C@@H](C)CO)C[C@H]1C	nt	-7	5	10	nt	-11
CO[C@@H]1CN(C)C(=O)c2ccc(NC(=O)C3CC3)cc2OC[C@H](C)N(Cc2cncnc2)C[C@H]1C	nt	-3	nt	1	2	0
Cc1cc(C)c(C(=O)/C=C/c2ccc(C(C)C)cc2)c(=O)[nH]1	nt	-3	-1	-14	?	80*
C[C@@H]1CCCCO[C@@H](CN(C)S(=O)(=O)c2cccs2)[C@H](C)CN([C@@H](C)CO)C(=O)c2cc(NS(=O)(=O)c3ccc(F)cc3)ccc2O1	7	5	2	-1	-2	13
C[C@H](CO)N1C[C@H](C)[C@H](CN(C)Cc2ccccn2)Oc2ncc(C3=CCCCC3)cc2C1=O	nt	-12	-5	1	6	8
COc1ccc2c(c1)c(C(C)=O)c(C)n2-c1ccccc1OC	24	0	-1	-36*	3	5
CCCC(=O)Nc1ccc2c(c1)OC[C@H](C)N(C(=O)CN(C)C)C[C@@H](C)[C@H](OC)CN(C)C2=O	-5	0	9	nt	5	5
CCC(=O)N(C)C[C@H]1Oc2cc(C#CC(C)(C)O)ccc2S(=O)(=O)N([C@@H](C)CO)C[C@@H]1C	nt	-13	3	3	-3	-12
O=S(=O)(c1ccccc1)N1CCCCN2[C@H](CO)[C@@H](c3ccc(-c4ccccc4F)cc3)[C@@H]2C1	nt	nt	nt	3	nt	nt
COc1cccc(NC(=O)N(C)C[C@@H]2Oc3cc(C#Cc4ccccc4)ccc3S(=O)(=O)N([C@H](C)CO)C[C@H]2C)c1	-4	22	19*	2	-8	27
COc1ccccc1NC(=O)N1CCN(c2ccc(F)cc2)CC1	nt	nt	nt	nt	-2	nt
SMILES	PAX8 reporter	EWS-Fli inh	SIRT5 block	rRNA inh HTS	PGC1a acetyl inh	LGR2 inh
CCCNC(=O)N1c2ccccc2Sc2ccccc21	8	7	-3	-18	nt	3
CN(C)C(=O)C[C@@H]1C[C@H]2c3cc(NC(=O)CC4CC4)ccc3O[C@H]2[C@H](CO)O1	2	2	-4	3	7	4
O=C(C[C@@H]1C[C@H]2c3cc(NC(=O)NC4CCCCC4)ccc3O[C@H]2[C@@H](CO)O1)NCc1ccncc1	-1	2	4	1	-2	10
CCS(=O)(=O)c1ncc(Cl)c(C(=O)Nc2ccc(C)cc2)n1	100*	65*	2	-57	nt	0
Cc1cccc(/C(N)=N/OC(=O)COc2ccc(Cl)cc2)c1	1	-33	35*	5	nt	-12
Cc1nc(C)c(CC(=O)N2CCc3c([nH]c4ccccc34)C2c2ccccn2)s1 (stereo not drawn)	-11	12	18*	4	nt	18
CC(C)(CNS(C)(=O)=O)SCc1ccc(Cl)cc1	-9	4	0	-32*	-4	21
COc1ccc(N(Cc2cc3cc(OC)ccc3[nH]c2=O)S(=O)(=O)c2ccc(NC(C)=O)cc2)cc1	91*	nt	0	-7	nt	-10
C[C@H](CO)N1C[C@H](C)[C@H](CN(C)Cc2ccc(C(F)(F)F)cc2)OCCCC[C@H](C)Oc2ccc(NC(=O)NC3CCCCC3)cc2C1=O	91*	-18	2	-1	20	14
O=C(NCc1cccnc1)c1ccc(COc2ccc3c(c2)CCC3)o1	nt	-44	1	-21*	-22	1
